Experimental findings from PubChem BioAssay AID651558 (National Center for Advancing Translational Sciences (NCATS), 2012) are described below.

Values joined by “and” are separate entries in the source; they are usually repeats but may differ in a detail not shown here. Equal entries are not always repeated. About 480 (40%) of roughly 1,200 compounds were called active. About 29% were inconclusive and are not listed. Calls follow the shape of the dose curve; as a rule, active = well fitted inhibition curve with a large enough effect; inconclusive = small, poorly fitted or top-dose-only effect; inactive = no such curve, though single readings can be large or run the other way. The list shows a part of the results. Where a call stands in place of a potency, no number is given.
Potency is read from the fitted curve at half-maximal effect.

The nature of this experiment: qHTS Assay to Find Inhibitors of Chronic Active B-Cell Receptor Signaling: Hit Validation in Primary Screen. Also: nearly all actives have a fitted effect of over 75% in size. Particulars: ABC-DLBCL IkB-luc/CBR ratio luminescence, 4 h; series mostly up to 46.1 µM. Summed up:
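Concentration series (3 nM to 46 uM) tested on TMD8 cells induced with doxycycline for 4 h. Filter-corrected green (IkBa fusion) over red (unfused) luciferase signal; Data were normalised to 10 uM MG-132 and untreated cell wells.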
(qHTS replaces the single test concentration by a dilution series.)
As for `COc1cc(-c2c(-c3cc(OC)c(OC)c(OC)c3)noc2C)ccc1F`, the Potency is 1.3 µM (active).

`Cc1cc(C)n(-c2nc3ccccc3c(=O)n2OCC#N)n1`: the Potency was 23.1 µM (active).

In the case of `COc1cc(-c2noc(C)c2/C=C/c2ccc(N)cc2)cc(OC)c1OC`, the Potency is 1.3 µM (active).

On to `OC(C#Cc1ccccn1)c1cccs1` (centres undefined), for which the Potency result was “inactive”.

With `Cc1ccccc1C1=NC(C(F)(F)F)(C(F)(F)F)c2c(n(C)c(=O)n(C)c2=O)N1`, the Potency entry is “inactive”.

Regarding `CCOC(=O)C(NC(=O)N(C)C)(Nc1sc(C)c(CC)c1C#N)C(F)(F)F` (centres undefined), the Potency result is “inactive”.

For `CN(CC(=O)Nc1ccc2c(c1)OCCO2)Cc1nc2ccccc2c(=O)[nH]1`, the Potency entry was “inactive”.

Regarding `CCOC(=O)C1C(C(=O)OC)=C(c2ccc(OC)cc2)c2ccccc2N1S(=O)(=O)C(F)(F)F` (centres undefined), the Potency entry is “inactive”.

As for `COc1ccc(C2=Nn3c(nnc3-c3ccc(OC)cc3)SC2)cc1`, the Potency is 14.6 µM (active).

With `COc1ccc(-c2noc(CSc3nc(N)c(-c4ccccc4)c(=O)[nH]3)n2)cc1OC`, the Potency was 7.31 µM (active).

Regarding `CCC1=Nc2cc(C(=O)NCc3ccco3)ccc2Sc2ccc(Cl)cc21`, the Potency was 2.91 µM (active).

Take `CCOC(=O)c1c(C)[nH]c(C(=O)N/N=C/c2ccc(Br)cc2)c1C`: the Potency was 0.92 µM (active).

As to `C=CCn1c(SCc2c(C)noc2C)nc2ccccc2c1=O`, the Potency was 14.6 µM (active).

`C=CCNC(=S)NN=C1CCCCCCC1`: the Potency entry was “inactive”.

Turning to `O=[N+]([O-])c1cc(O)c2ncccc2c1`, the Potency entry is “inactive”.

Regarding `COC(=O)Nc1nc(-c2ccccc2)c(C(=O)c2ccc(Cl)cc2)s1`, the Potency was 3.66 µM (active).

As for `N#CC1=C2SCC(O)(c3ccccc3)N2C(=O)CC1c1cccs1` (centres undefined), the Potency was 13 µM (active).

Consider `CCN(CC)c1ccc(NC(=O)c2cc(OC)cc(OC)c2)c(C)c1`, for which the Potency was 6.51 µM (active).

For `CCOC(=O)C1=C(C)c2ccccc2N(C(=O)OC)C1(C)C(=O)OCC` (centres undefined), the Potency result is “inactive”.

Take `O=C(CSc1cccc[n+]1[O-])c1ccc(Cl)cc1`: the Potency result was “inactive”.

As to `Cc1ccc(C)c(-n2c3nc(=O)[nH]c(=O)c-3cc3cc([N+](=O)[O-])ccc32)c1`, the Potency entry is “inactive”.

Take `COc1ccc(/C=N/NC(=O)CCn2cnc(-c3ccccc3)c2-c2ccccc2)cc1OC`: the Potency was 16.4 µM (active).

Turning to `Fc1ccc(/C=N/NC(=S)Nc2cccnc2)cc1`, the Potency result is “inactive”.

As to `COC(=O)c1ccc(CNC(=O)Cn2cnc3c(NCc4ccccc4)ncnc32)cc1`, the Potency entry is “inactive”.

Take `C=CCNC(=S)N/N=C/c1ccc(C(F)(F)F)cc1`: the Potency result was “inactive”.

In the case of `Cc1noc(C)c1COc1ccc(CC(=O)NCc2ccccc2)cc1`, the Potency is 14.6 µM (active).

For the molecule `COc1ccccc1NC(=O)N1CCC(c2nc3cc(C)c(C)cc3[nH]2)CC1`, the Potency is 5.17 µM (active).

In the case of `CCONC(=O)Nc1ccccc1[N+](=O)[O-]`, the Potency result was “inactive”.

On to `CC(C)CCOc1ccc(CO[C@@H]2[C@H]3OC(C)(C)O[C@H]3O[C@@H]2C(O)CO)cc1` (some centres undefined), for which the Potency entry is “inactive”.

As for `CCCOc1ccccc1C1CC(=O)Nc2cc3c(cc21)OCCO3` (centres undefined), the Potency is 7.31 µM (active).

Regarding `COc1ccc(/C=C/C(=O)c2cc(F)ccc2OC(=O)c2ccccc2OC)cc1OC`, the Potency was 1.3 µM (active).

On to `O=c1[nH]c(-c2ccccn2)nc2sc(-c3ccccc3)cc12`, for which the Potency was 2.31 µM (active).

For `CCOC(=O)/C=C/C(=O)OCC(=O)Nc1ccc(OC)c(Cl)c1`, the Potency result is “inactive”.

For the molecule `S=c1nc2ccccc2c2nc(-c3ccccc3)[nH]n12`, the Potency is 23.1 µM (active).

Consider `CCOc1ccc(N(CC(=O)Nc2ccccc2OCC)S(=O)(=O)c2c(C)noc2C)cc1`, for which the Potency is 2.91 µM (active).

Take `CCCC(=O)Nc1ccc(C(=O)N/N=C/c2cccnc2)cc1`: the Potency result is “inactive”.

Turning to `Cc1ccc(C(=O)Nc2nc(C)c(C(=O)Nc3ccc4c(c3)CCC4)s2)cc1`, the Potency was 4.61 µM (active).

On to `CCOC(=O)C(C)Oc1cccc2c(=O)n(CC(=O)NCc3ccc4c(c3)OCO4)ccc12` (centres undefined), for which the Potency is 20.6 µM (active).

With `CCOc1ccccc1N1CSC2=C(C#N)C(c3c(OC)ccc4ccccc34)CC(=O)N2C1` (centres undefined), the Potency entry was “inactive”.

`COc1cc(NC(=S)NC(=O)c2ccccc2F)ccc1NC(=O)c1ccco1`: the Potency entry is “inactive”.

As for `CN1c2ccccc2Sc2cc(N)ccc21`, the Potency entry is “inactive”.

`CCOC(=O)C(C)N1C(=O)S/C(=C/c2cc(C)n(-c3ccccn3)c2C)C1=O` (centres undefined): the Potency result was “inactive”.

Turning to `COc1ccc(Nc2nc(-c3c(C)nc4ncccn34)cs2)cc1`, the Potency was 2.31 µM (active).

Regarding `S=C(Nc1ccccn1)c1ccccn1`, the Potency result was “inactive”.

As to `COc1ccc(-c2cc(C(=O)N/N=C(\C)c3cccnc3)c3ccccc3n2)cc1`, the Potency entry is “inactive”.

`COc1ccc(NS(=O)(=O)c2cc(-c3cnc(C4CC4)o3)ccc2C)cc1`: the Potency is 23.1 µM (active).

On to `CCOc1ccccc1OCC(=O)N/N=C(\C)Cc1ccc(OC)cc1`, for which the Potency result was “inactive”.

On to `CCc1ccc2oc(=O)cc(CN3CCCCC3C)c2c1` (centres undefined), for which the Potency result is “inactive”.

In the case of `CCOc1ccc(NC(=O)c2cc(OC)nc3ccccc23)cc1`, the Potency is 5.17 µM (active).

With `CC(C)Oc1ccccc1C1CC(=O)Nc2cc3c(cc21)OCCO3` (centres undefined), the Potency was 8.2 µM (active).

Take `COc1cc2c(cc1OC)-c1cc(Nc3ccc(N(C)C)cc3)nc(=O)n1CC2`: the Potency entry is “inactive”.

For the molecule `CC1=NN(C(N)=S)C(=O)C1N=Nc1ccc(C)c(Br)c1` (centres undefined), the Potency entry is “inactive”.

In the case of `COc1ccc(S(=O)(=O)Nc2ccc3c(c2)n(C)c(=O)n3C)cc1F`, the Potency entry is “inactive”.

Consider `Cc1nc2c(-c3ccccc3)c[nH]n2c(=O)c1Cc1ccccc1`, for which the Potency entry was “inactive”.

As for `O=[N+]([O-])c1ccc(O)c2ncccc12`, the Potency result is “inactive”.

Regarding `COc1cccc(N2CCN(C(=O)c3ccc(CS(=O)c4ccc(C)cc4)o3)CC2)c1` (centres undefined), the Potency is 6.51 µM (active).

On to `Cn1c(=O)n(C)c2cc(NS(=O)(=O)c3ccc(Br)s3)ccc21`, for which the Potency result is “inactive”.

As for `Nc1ncnc2c1ncn2[C@@H]1O[C@H](CNCc2ccc(-c3cc(C(F)(F)F)ccc3Cl)o2)[C@@H](O)[C@H]1O`, the Potency entry is “inactive”.

For the molecule `N#C/C(=C\c1ccc(Cl)cc1)c1nc2ccccc2o1`, the Potency result is “inactive”.

On to `CCc1ccc(NC(=O)CSc2nc(=O)n(CCCN3CCOCC3)c3c2CCCC3)cc1`, for which the Potency result was “inactive”.

As to `CCN(CC(=O)Nc1cc(Cl)ccc1C)C(=O)C1CC1`, the Potency result was “inactive”.

Turning to `COc1cc(SSc2cc(OC)cc([N+](=O)[O-])c2N)c(N)c([N+](=O)[O-])c1`, the Potency result was “inactive”.

Consider `Cc1ccc(C(=O)O)cc1NC(=S)NC(=O)C(c1ccccc1)c1ccccc1`, for which the Potency entry is “inactive”.

On to `COc1ccc(-c2nn(-c3ccccc3)cc2/C=N/NC(N)=S)cc1OC`, for which the Potency was 20.6 µM (active).

`COc1ccc(/C=N\NC(=O)c2c(C)nc3ccc(Br)cn23)cc1`: the Potency entry is “inactive”.

As to `Cc1ccc(OCCN2C(=O)C(=O)c3cc(C)ccc32)cc1`, the Potency was 20.6 µM (active).

With `COc1ccccc1NS(=O)(=O)c1cccc(C(=O)N/N=C/c2cn(-c3ccccc3)nc2-c2ccccc2)c1`, the Potency entry was “inactive”.

Take `COc1ccc(/C=C(\C#N)c2c[nH]c3ccccc23)cc1`: the Potency is 14.6 µM (active).

For `CCOc1ccccc1CNS(=O)(=O)c1ccc(-c2cnc(C3CC3)o2)cc1`, the Potency was 7.31 µM (active).

Take `COc1cc(-c2noc(C)c2/C=C/c2ccc(OC(C)=O)cc2)cc(OC)c1OC`: the Potency is 4.61 µM (active).

For `COc1cc(C(=O)N/N=C/c2sccc2C)cc(OC)c1OC`, the Potency is 1.46 µM (active).

For `COc1cc(C(=O)N/N=C(\Cc2ncc[nH]2)c2ccccc2)cc(OC)c1OC`, the Potency result is “inactive”.

On to `COc1cccc2sc(Nc3nnc(-c4ccccc4Cl)o3)nc12`, for which the Potency is 8.2 µM (active).

`COc1ccc(/C=N/Nc2nccnc2Cl)c(OC)c1`: the Potency was 23.1 µM (active).

For `CCOC(=O)c1[nH]c(C)c(C(=O)c2cc(F)ccc2F)c1C`, the Potency is 11.6 µM (active).

In the case of `Cc1ccc(C(=O)Oc2ccc(Cl)c3cccnc23)cc1[N+](=O)[O-]`, the Potency entry was “inactive”.

`CCN(CC)c1ccc(-c2nn3c(-c4ccccc4OC)nnc3s2)cc1`: the Potency was 1.46 µM (active).

With `Cc1ccccc1NCC(=O)c1ccc(Br)cc1`, the Potency result was “inactive”.

In the case of `CCOC(=O)CSC1=C(C#N)C(c2ccc(C)o2)CC(=O)N1` (centres undefined), the Potency was 4.11 µM (active).

With `COc1cc(OC)cc(C(=O)NCc2cc(C)nc3ccccc23)c1`, the Potency entry is “inactive”.

Turning to `CCCCC(=O)NC(=S)Nc1nnn(CCC)n1`, the Potency entry was “inactive”.

Turning to `C#CCOc1ccc(C2C3=C(COC3=O)Nc3cc4c(cc32)OCO4)cc1OC` (centres undefined), the Potency was 0.146 µM (active).

In the case of `COc1ccc(C(=O)Nc2ccc(-n3nncc3-c3ccc(OC)c(OC)c3)cc2)cc1`, the Potency is 2.06 µM (active).

`Cc1csc(NC(=S)Nc2cccc(Cl)c2)n1`: the Potency result was “inactive”.

With `CCOc1ccc(S(=O)(=O)NCc2ccccn2)cc1NC(=O)c1ccccc1F`, the Potency is 8.2 µM (active).

Take `CCCNc1ccc(C(=O)OCC)cc1[N+](=O)[O-]`: the Potency result is “inactive”.

Consider `C[C@]12CC[C@H]3C(=CCc4cc(O)ccc43)[C@@H]1CCC2=O`, for which the Potency result is “inactive”.

Take `CCOC(=O)c1ccc(-c2c(-c3cc(OC)c(OC)c(OC)c3)noc2C)cc1F`: the Potency is 8.2 µM (active).

Regarding `Nc1ncnc2c1ncn2[C@@H]1O[C@H](CNCc2cccc(C#Cc3ccccc3)c2)[C@@H](O)[C@H]1O`, the Potency result is “inactive”.

With `CCc1nnc(NC(=O)CSc2nnc(-c3ccccc3NC(=O)c3ccccc3)o2)s1`, the Potency entry is “inactive”.

Turning to `COc1cc(C(=O)N/N=C/c2ccsc2C)cc(OC)c1OC`, the Potency was 2.31 µM (active).

On to `Cc1ccc(/C=N/NC(=O)c2cc(-c3ccncc3)nc3ccccc23)o1`, for which the Potency was 5.17 µM (active).

Consider `CC1(CCc2ccc(O)cc2)NC(=O)NC1=O` (centres undefined), for which the Potency result was “inactive”.

As for `Cc1ccc2[nH]c(-c3cccc(F)c3)cc(=O)c2c1`, the Potency was 4.11 µM (active).

`CCN(CC)C(=S)NC(=O)c1ccc(F)cc1`: the Potency result is “inactive”.

Turning to `Cc1ccc(S(=O)(=O)Cc2ccc(C(=O)N3CCN(c4cccc(C)c4C)CC3)o2)cc1`, the Potency was 5.17 µM (active) and 20.6 µM (active).

Turning to `COc1cccc(N2CC(O)=C(c3nc4ccccc4s3)C2=N)c1`, the Potency was 23.1 µM (active).

As to `CCc1ccc(/C=N/NC(=O)c2cc(-c3ccncc3)nc3ccccc23)s1`, the Potency was 8.2 µM (active).

For the molecule `Cc1csc(NC(=S)NC(=O)c2ccccc2)n1`, the Potency result is “inactive”.
